From PubChem BioAssay
CHRM1 agonist: human M1 muscarinic receptor agonists, primary screen, Fluo-8 calcium fluorescence, CHO-K1 cells, HTS. Muscarinic acetylcholine receptor M1 (Homo sapiens), P11229. CHO-K1 hM1, agonist mode; 0% DMSO, 100% acetylcholine EC100. activation, % at 3 µM. actives 0.33% (n = 360,000);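 active = activation above the run's mean compound activation plus 3 SD, cut at about 16% in these data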;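 note: peak over basal fluorescence ratio within a 140 s kinetic read after compound addition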
M1 PAM parental: nonselective calcium activators in parental CHO-K1 cells, primary screen, counter-screen for M1 PAM project, cell-based, Fluo-8 calcium fluorescence, full deck, 1536-well | ATP EC20; 0% at ATP EC20, 100% at ATP max | activation, % at 3 µM | actives 0.02% (n = 360,000) | AID 602247, 2012;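 active = activation above the run cutoff, the mean activation of all test compounds plus 3 SD, cut at about 40% in these data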;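 note: peak over basal fluorescence ratio in a 140 s read after ATP addition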
CHRM1 PAM: human M1 muscarinic receptor positive allosteric modulators, primary screen, CHO-K1 cells, Fluo-8 calcium fluorescence, 1536-well; Muscarinic acetylcholine receptor M1 (Homo sapiens), P11229; activation, % at 3 µM; actives 0.088% (n = 360,000); CHO-K1 hM1, ACh EC20; 0% = ACh EC20, 100% = maximal ACh; AID 588819, 2011; in the data active = activation above about 19%, passing the limit was not always enough
M1 antag: human M1 muscarinic receptor antagonists, primary screen, CHO-K1 cells, Fluo-8 calcium fluorescence, 1536-well; CHO-K1 hM1, ACh EC80 antagonist; Muscarinic acetylcholine receptor M1 (Homo sapiens), P11229; AID 588852, 2011; actives 1.3% (n = 360,000); inhibition, % at 3 µM;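 active = percent inhibition above its own plate's cutoff, namely the mean of that plate's compound wells plus 3 SD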;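 note: peak over basal fluorescence ratio during 140 s after agonist addition; 0% = ACh EC80 plus DMSO and 100% = DMSO alone without agonist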
M1 ag parental: counter-screen for M1 agonists: effect in parental CHO-K1 cells; Fluo-8 calcium fluorescence; scaled to maximal ATP response, vehicle zero; activation, % at 3 µM; actives 0.48% (n = 360,000); AID 602248, 2012; in the data active = activation above about 15%;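 note: untransfected CHO-K1 host cells lacking M1 receptor as counterscreen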
CHO-K1 Ca antag: M1 antagonist counterscreen hit in parental CHO-K1 cells; ATP-induced calcium, Fluo-8 fluorescence; inhibition, % at 3 µM; actives 0.6% (n = 360,000);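 active = inhibition above a per-plate cutoff, the plate's mean sample inhibition plus 3 SD, cut at about 24% in these data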;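 note: 0% = DMSO plus EC80 ATP and 100% = DMSO alone without ATP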
* marks the source's active call; other numbers are inactive results. Rows were chosen to be rich in hits. Some 2.3% of all compounds tested hit in one or more screens of this group.

SMILES	CHRM1 agonist	M1 PAM parental	CHRM1 PAM	M1 antag	M1 ag parental	CHO-K1 Ca antag
CCN(CC)c1ccc(CN2CC=C(c3ccc(F)cc3)CC2)cc1	-5	0	-22	37*	1	0
O=[N+]([O-])c1ccc(N2CCCNCC2)c2ncccc12	-7	13	-24	82*	1	-7
CSCCC(c1nnnn1C1CCCC1)N1CCC(n2c(=O)[nH]c3ccccc32)CC1 (stereo not drawn)	-1	3	-8	-5	7	-10
CCC[N+]12CCC(CC1)C(=C(c1ccccc1)c1ccccc1)C2	-7	-10	-25	99*	0	-12
C[C@@H]1NCCc2cc(O)c(O)cc21	-4	13	-2	-29	0	-3
O=C(C1CC(c2ccccc2O)=NO1)N1CCC2(CC1)OCCO2 (stereo not drawn)	-4	27	7	-11	2	-9
Cc1ccc2c(C)c3ccc4ccccc4c3c[n+]2c1	-9	16	-6	12	1	-10
Cc1ccccc1CC(=O)N(CCN(C)C)CC1CCCN(Cc2ccccc2F)C1 (stereo not drawn)	-8	-9	2	-1	0	-4
CC(C)Nc1ccc(Nc2ccccc2)cc1	-8	2	-25	53*	0	3
NC1=NC(=O)N2CC12 (stereo not drawn)	-2	2	-1	-5	0	-7
COc1ccc(-n2nnnc2C(c2cccc(OC)c2OC)N2CCC(n3c(=O)[nH]c4ccccc43)CC2)cc1 (stereo not drawn)	23*	10	8	-6	4	-1
O=c1[nH]c2ccccc2n1C1CCN(C(c2ccccc2OC(F)(F)F)c2nnnn2-c2ccc3c(c2)OCCO3)CC1 (stereo not drawn)	3	33	1	-16	20*	-18
O=C1NCN(c2ccccc2)C12CCNCC2	-10	17	7	-11	1	-20
CN1CCCC1C(O)(c1ccccc1)c1ccccc1 (stereo not drawn)	-4	22	-7	4	2	-39
CC1CCC(NCCc2ccc3c(c2)OCO3)CC1 (stereo not drawn)	-10	11	-30	34*	2	-25
CCOC(=O)C(O)(c1ccc(NC(=O)Oc2ccccc2)cc1)C(F)(F)F (stereo not drawn)	-7	-4	1	3	0	11
CC(C)(C)C(=O)OC[N+](C)(C)CCOC(=O)C(O)(c1ccccc1)C1CCCC1 (stereo not drawn)	-7	24	-25	98*	1	-16
O=C1NC(=O)N(c2ccc3c(c2)OCO3)C(=O)/C1=C\c1ccc(N2CCCCC2)o1	0	-9	-9	5	3	25*
COc1cccc(C(c2nnnn2-c2ccc3c(c2)OCCO3)N2CCC(n3c(=O)[nH]c4ccccc43)CC2)c1OC (stereo not drawn)	20*	31	2	16	6	-6
O=C(O)C(O)(c1ccccc1)C1CCCC1 (stereo not drawn)	-1	9	4	-1	0	-1
Cc1cccc(CN2CCCC(C(=O)c3ccc(C(F)(F)F)cc3)C2)n1 (stereo not drawn)	-12	-10	-29	24	0	10
CC1=C(O)C(=O)C=C2C1=CC=C1C2(C)CCC2(C)C3CC(C)(C(=O)O)CCC3(C)CCC12C (stereo not drawn)	0	6	-6	35	6	37*
COC(=O)Cn1cc(/C=C2\C(=O)NC(=O)N(c3ccc(OC)cc3)C2=O)c2ccccc21	-3	10	-2	9	3	-5
Cc1ccc(/C=C2/C(=O)NC(=O)N(CC3CCCO3)C2=O)s1 (stereo not drawn)	-7	14	13	-3	19*	1
N#CC1c2ccccc2-n2nncc2CN1S(=O)(=O)c1ccc(Cl)cc1 (stereo not drawn)	-1	14	14	-20	0	-7
